The values that follow come from PubChem BioAssay AID1259421 (Broad Institute, 2018).

Molecules are shown by their SMILES. Several values for one entry are separate records, joined by “and”; a condition that tells them apart may be missing. Identical values can stand only once. The campaign covered roughly 6,400 compounds. About 610 (9.5%) were called active. No stated cut-off is given here; in the data, active means activity change below about -70%; inconclusive means no clear call, values can overlap the other calls; inactive means above that. For the sample, actives were picked, then their nearest neighbours and some compounds at random. The source holds several records for some structures; these can differ, active in one and inactive in another. *1 amine or outer side, *2 acyl side, *3 side chain or, on linkers, in order; H or OH if unused. Where a SMILES comes first, the peptide text is derived from it. Bridges are numbered along the chain shown (N, C = ends). Roman numbers before positions name the chains, in order. [ ]: non-standard residue; d: D form. The star is where a group is joined. Actinocin(9to1) = Cc1c2oc3c(C)ccc(C(=O)[*:1])c3nc-2c(C(=O)[*:2])c(N)c1=O; NMeV = CN[CH](C(=O)O)C(C)C; Cbz = O=C(OCc1ccccc1)*; Sar = CNCC(=O)O

This test is described as follows: T. gondii ME49Luc in HeLa cells, luciferase assay, 72 h, no IFN-y (AID 1259421). Particulars: stronger effect = lower value, concentration not given here.
`CC(=O)Nc1cccc(-n2c(=O)n(C3CC3)c(=O)c3c(Nc4ccc(I)cc4F)n(C)c(=O)c(C)c32)c1`: the activity change, negative = inhibition is 19.3% (inactive). On to `CC(C)C1CCC(C(=O)N[C@@H](Cc2ccccc2)C(=O)O)CC1` (some centres undefined), for which the activity change, negative = inhibition was -3.8% (inactive).

On to `C=C[C@@H]1C[C@]1(NC(=O)[C@@H]1C[C@@H]2CN1C(=O)[C@H](C(C)(C)C)NC(=O)O[C@@H]1C[C@H]1CCCCCc1nc3ccc(OC)cc3nc1O2)C(=O)NS(=O)(=O)C1CC1`, for which the activity change, negative = inhibition was 0.122% (inactive). For `CCNC(=O)CCC/C=C\C[C@@H]1[C@@H](/C=C/C(O)CCc2ccccc2)[C@H](O)C[C@@H]1O` (some centres undefined), the activity change, negative = inhibition was 8.47% (inactive).

For the molecule `Cc1c2oc3c(C)ccc(C(=O)OC(C)C4NC(=O)C(C(C)C)N(C)C(=O)CN(C)C(=O)C5CCCN5C(=O)C(C(C)C)NC4=O)c3nc-2c(C(=O)OC(C)C2NC(=O)C(C(C)C)N(C)C(=O)CN(C)C(=O)C3CCCN3C(=O)C(C(C)C)NC2=O)c(N)c1=O` (centres undefined) (I: cyclo([Sar][NMeV]TVP) / II: cyclo([Sar][NMeV]TVP); linker I:3-II:3 via Actinocin(9to1); configuration not given here), the activity change, negative = inhibition is -87.1% (active). As for `Cc1c2oc3c(C)ccc(C(=O)N[C@@H]4C(=O)N[C@H](C(C)C)C(=O)N5CCC[C@H]5C(=O)N(C)CC(=O)N(C)[C@@H](C(C)C)C(=O)O[C@@H]4C)c3nc-2c(C(=O)N[C@@H]2C(=O)N[C@H](C(C)C)C(=O)N3CCC[C@H]3C(=O)N(C)CC(=O)N(C)[C@@H](C(C)C)C(=O)O[C@@H]2C)c(N)c1=O` (I: T[dV]P[Sar][NMeV] / II: T[dV]P[Sar][NMeV]; ester I:1-I:C, II:1-II:C; linker I:N-II:N via Actinocin(9to1)), the activity change, negative = inhibition is -88.5% (active). The value for `C[N+](C)(C)CC(O)CC(=O)O` (centres undefined) was -0.966% (inactive). Take `O=C(O)COCCN1CCN([C@H](c2ccccc2)c2ccc(Cl)cc2)CC1`: the activity change, negative = inhibition was -64.2% (inactive). The value for `CC(=O)OCC(=O)[C@@]1(O)[C@H](OC(C)=O)CC2C3CCC4=CC(=O)C=C[C@]4(C)[C@@]3(F)[C@@H](O)C[C@@]21C` (some centres undefined) was -7.39% (inactive); that for `NC(COCc1ccccc1)C(=O)O` (centres undefined) was 2.58% (inactive). For `C=CC(=O)Nc1ccccc1`, the activity change, negative = inhibition is -0.419% (inactive). Turning to `Nc1ncnc2c1c(-c1cccc(OCc3ccccc3)c1)cn2C1CC(CN2CCCC2)C1` (centres undefined), the activity change, negative = inhibition was -69.4% (inactive). With `O=C(O)/C=C/c1ccc(-c2ccc(O)c(C34CC5CC(CC(C5)C3)C4)c2)cc1`, the activity change, negative = inhibition was -96.6% (active). `CN(C)CC/C=C1\c2ccccc2Sc2ccc(Cl)cc21`: the activity change, negative = inhibition is -58.2% (inactive). Consider `O=c1[nH]c2cc([N+](=O)[O-])c([N+](=O)[O-])cc2[nH]c1=O`, for which the activity change, negative = inhibition is 17.4% (inactive) and 5.82% (inactive) and 4.72% (inactive). For `Nc1ncn([C@H]2C[C@H](O)[C@@H](CO)O2)c(=O)n1`, the activity change, negative = inhibition was 35.6% (inactive).

As for `C[C@H]1CC2C([C@@H](O)C[C@@]3(C)C2CC[C@]3(O)C(=O)COC(=O)CCC(=O)O)[C@@]2(C)C=CC(=O)C=C12` (some centres undefined), the activity change, negative = inhibition is 5.48% (inactive) and 3.76% (inactive). The figure for `CCC(=O)OCC(=O)C1(OC(=O)CC)[C@H](C)C[C@H]2C3[C@H](Cl)CC4=CC(=O)C=C[C@]4(C)[C@H]3[C@@H](O)C[C@@]21C` (some centres undefined) is 11.6% (inactive); for `CCCCCCCCCCCCC/C=C/[C@@H](O)[C@H](COC1OC(CO)C(OC2OC(CO)C(OC3OC(CO)C(O)C(OC4OC(CO)C(O)C(O)C4O)C3NC(C)=O)C(OC3(C(=O)O)CC(O)C(NC(C)=O)C(C(O)C(O)CO)O3)C2O)C(O)C1O)NC(=O)CCCCCCCCCCCCCCCCC` (some centres undefined) it is 8.33% (inactive); for `CCCCCCCCCC(=O)N[C@@H](Cc1c[nH]c2ccccc12)C(=O)N[C@H](CC(N)=O)C(=O)N[C@@H](CC(=O)O)C(=O)N[C@@H]1C(=O)NCC(=O)N[C@@H](CCCN)C(=O)N[C@@H](CC(=O)O)C(=O)N[C@H](C)C(=O)N[C@@H](CC(=O)O)C(=O)NCC(=O)N[C@H](CO)C(=O)N[C@@H]([C@@H](C)CC(=O)O)C(=O)N[C@@H](CC(=O)c2ccccc2N)C(=O)O[C@@H]1C` it is 5.37% (inactive). Consider `O=C1Cc2c([nH]c3ccc([N+](=O)[O-])cc23)-c2ccccc2N1`, for which the activity change, negative = inhibition was -78% (active). The value for `CO/N=C(/C(=O)N[C@@H]1C(=O)N2C(C(=O)O)=C(C[n+]3cccc4c3CCC4)CS[C@H]12)c1csc(N)n1` was 14.5% (inactive). Turning to `Cc1ccc(OCC(O)C(C)NC(C)C)c2c1CCC2` (centres undefined), the activity change, negative = inhibition was 14.3% (inactive). In the case of `C[C@@H]1CC2C3C[C@H](F)C4=CC(=O)C=C[C@]4(C)[C@@]3(F)[C@@H](O)C[C@]2(C)[C@@]1(O)C(=O)CO` (some centres undefined), the activity change, negative = inhibition is 1.95% (inactive). As to `CC(=O)NCCC(=O)N[C@@H](Cc1cnc[nH]1)C(=O)O`, the activity change, negative = inhibition was 3.95% (inactive).

For the molecule `NCCCC[C@H](NC(=O)[C@@H](Cc1cc(Br)c(O)c(Br)c1)NC(=O)N1CCC(N2Cc3ccccc3NC2=O)CC1)C(=O)N1CCN(c2ccncc2)CC1`, the activity change, negative = inhibition was 15.1% (inactive). `COc1ccc2c(c1)OCC(Cc1ccc(OC)c(OC(C)=O)c1)C2=O` (centres undefined): the activity change, negative = inhibition is -72% (active).

On to `CCn1c(=O)n(C2=C(CO)CN(CC3CCCCCCC3)CC2)c2ccccc21`, for which the activity change, negative = inhibition is 12.4% (inactive) and -0.696% (inactive). The figure for `NC(N)=NCCN1CCCCCCC1` is 8.88% (inactive); for `C#C[C@]1(O)CC[C@H]2[C@@H]3CCc4cc(O)ccc4[C@H]3CC[C@@]21C` it is -81.1% (active); for `Oc1cc(O)c2c(c1)O[C@H](c1ccc(O)c(O)c1)[C@@H](O)C2` it is 6.21% (inactive) and -16.6% (inactive). Consider `COc1cc(Nc2ncc(F)c(Nc3ccc4c(n3)N(COP(=O)(O)O)C(=O)C(C)(C)O4)n2)cc(OC)c1OC`, for which the activity change, negative = inhibition was -77% (active).

`C1CCN2C[C@@H]3C[C@H](CN4CCCC[C@@H]34)[C@H]2C1`: the activity change, negative = inhibition is 13.5% (inactive). On to `CC(C)c1c(C(=O)Nc2ccccc2)c(-c2ccccc2)c(-c2ccc(F)cc2)n1CC[C@@H](O)C[C@@H](O)CC(=O)O`, for which the activity change, negative = inhibition is 9.33% (inactive). For `CC(C)C[C@@H](C=O)NC(=O)[C@H](CC(C)C)NC(=O)[C@H](CC(C)C)NC(=O)OCc1ccccc1` (Cbz-Leu-Leu-Leu-aldehyde), the activity change, negative = inhibition is -62.8% (inactive) and -91.5% (active). As to `COc1ccc2c(O[C@H]3CC4C(=O)N(C)CCCC/C=C\[C@@H]5C[C@@]5(C(=O)NS(=O)(=O)C5CC5)NC(=O)[C@@H]4C3)cc(-c3nc(C(C)C)cs3)nc2c1C` (some centres undefined), the activity change, negative = inhibition is -71.4% (active). Consider `CCNC(=O)CCC(N)C(=O)O` (centres undefined), for which the activity change, negative = inhibition is 15.2% (inactive).

On to `CO[C@H]1C=CO[C@@]2(C)Oc3c(C)c(O)c4c(O)c(c5c(nc6cc(C)ccn65)c4c3C2=O)NC(=O)/C(C)=C\C=C[C@H](C)[C@H](O)[C@@H](C)[C@@H](O)[C@@H](C)[C@H](OC(C)=O)[C@@H]1C`, for which the activity change, negative = inhibition was -17.3% (inactive). For `COC(=O)[C@H](Cc1ccc([N+](=O)[O-])cc1)NC(=O)c1cccc2ccccc12`, the activity change, negative = inhibition is 3.56% (inactive).

As to `CC1CC2C3CC(F)C4=CC(=O)C=CC4(C)C3(F)C(O)CC2(C)C1(CC(=O)CO)C(=O)SCF` (centres undefined), the activity change, negative = inhibition was -4.39% (inactive).

Regarding `NC(=O)N1C(=O)C(C(=O)c2cccs2)c2cc(Cl)ccc21` (centres undefined), the activity change, negative = inhibition is 8.36% (inactive) and 15.7% (inactive).

For the molecule `C[C@H]1CC2C([C@@H](O)C[C@@]3(C)C2CC[C@]3(O)C(=O)CO)[C@@]2(C)C=CC(=O)C=C12` (some centres undefined), the activity change, negative = inhibition was 5.02% (inactive). Consider `CCCNC(=O)Nc1ccc(Oc2ncnc3cc(OC)c(OC)cc23)cc1Cl`, for which the activity change, negative = inhibition was 6.99% (inactive).

Consider `COc1cc2ncnc(Nc3cccc(O)c3)c2cc1OC`, for which the activity change, negative = inhibition is 10.5% (inactive). For the molecule `COCc1c(C(C)C)nc(C(C)C)c(/C=C/[C@@H](O)C[C@@H](O)CC(=O)O)c1-c1ccc(F)cc1`, the activity change, negative = inhibition is -88.4% (active). The figure for `CCCCCN=c1ccn(Cc2ccccc2)c2ccccc12` is -3.35% (inactive). The value for `CC(C)(c1ccc(O)cc1)c1ccc(O)cc1` was 6.99% (inactive).

In the case of `CC(C)(C)NCC(O)COc1nsnc1N1CCOCC1` (centres undefined), the activity change, negative = inhibition is -0.1% (inactive). In the case of `C[C@]12CCC(=O)C=C1C=CC1C2CC[C@@]2(C)C1CC[C@@]21CCC(=O)O1` (some centres undefined), the activity change, negative = inhibition is 4.56% (inactive) and -4.95% (inactive). The value for `COC(=O)Nc1nc2ccc(Sc3ccccc3)cc2[nH]1` was -42.3% (inactive) and -3.74% (inactive) and -73.8% (active); that for `Cn1ncc(Cl)c1-c1cc(C(=O)N[C@H](CN)Cc2ccc(F)c(F)c2)oc1Cl` was -80% (active); that for `O=C(O)Cc1nn(Cc2nc3cc(C(F)(F)F)ccc3s2)c(=O)c2ccccc12` was 19.5% (inactive).

Consider `Cc1cccn2c(=O)c(-c3nn[nH]n3)cnc12`, for which the activity change, negative = inhibition is 0.433% (inactive).

On to `CN(CCOc1ccc(CC(Nc2ccccc2C(=O)c2ccccc2)C(=O)O)cc1)c1ccccn1` (centres undefined), for which the activity change, negative = inhibition was 1.37% (inactive). With `CC(C)=CCC/C(C)=C/COc1ccc2ccc(=O)oc2c1`, the activity change, negative = inhibition is 17.8% (inactive). In the case of `COc1cc(CCC(C)=O)ccc1O`, the activity change, negative = inhibition is 7.65% (inactive). For the molecule `CCC1=C[C@@H]2CN(C1)Cc1c([nH]c3ccccc13)[C@@](C(=O)OC)(c1cc3c(cc1OC)N(C)[C@H]1[C@@](O)(C(=O)OC)[C@H](OC(C)=O)[C@]4(CC)C=CCN5CC[C@]31[C@@H]54)C2`, the activity change, negative = inhibition is -61.1% (inactive). The value for `CC(=O)OCC(=O)[C@H]1CC[C@H]2[C@@H]3CCC4=CC(=O)CC[C@]4(C)[C@H]3CC[C@]12C` was -73.9% (active) and -75.9% (active); that for `C[C@H]1O[C@@H](O[C@H]2[C@@H](O)C[C@H](O[C@H]3[C@@H](O)C[C@H](O[C@H]4CC[C@]5(C)C6C[C@@H](O)[C@]7(C)[C@@H](C8=CC(=O)OC8)CC[C@]7(O)C6CC[C@@H]5C4)O[C@@H]3C)O[C@@H]2C)C[C@H](O)[C@@H]1O` (some centres undefined) was -76.7% (active) and -101% (active).
